PubChem BioAssay (Tox21)
Results filed as inconclusive are left out. Unmarked numbers belong to inactive results. Calls of active or inactive are those of the source. Calls follow the shape of the dose curve; as a rule, active = well fitted cell-killing curve with a large enough effect in the repeat runs; inconclusive = weak or mixed curves, or effect the other way; inactive = no such curve, though single readings can be large or run the other way.

test: qHTS assay for identifying genotoxic compounds that show differential cytotoxicity against isogenic chicken DT40 cell lines with known DNA damage response pathways - wild type cell line (AID 743012); conditions: DT40 wild type chicken cells viability, CellTiter-Glo, 40 h; series mostly up to 68.4 µM; activity change, negative = cytotoxicity: at the top concentration; also: nearly all actives have a fitted effect of over 60% in size
Text: U.S. Tox21 Program National Center for Advancing Translational Sciences [NCATS] NIH Chemical Genomics Center [NCGC] U.S. Environmental Protection Agency [EPA] National Institutes of Environmental Health Sciences [NIEHS] National Toxicology Program [NTP] U.S. Food and Drug Administration [FDA] Tox21 Assay Overview: DNA repair pathways play a critical role in cellular homeostasis by repairing DNA damage induced by endogenous processes and xenobiotics. Isogenic chicken DT40 cell lines deficient in different DNA repair pathways can be used to identify genotoxic compounds and aid in characterizing the nature of the DNA damage induced. Two DNA repair-deficient cell lines with disrupted genes, Rad54/Ku70 or Rev3, were used to screen the Tox21 10K compound library. Possible genotoxicity was based on the presence of a significant increase in cytotoxicity in one or more of the DNA repair-deficient cell lines compared to that observed in the parental DNA repair-proficient cell line. CellTiter Glo viability assay (Promega, Madison, WI) was used to measure cell viability in these cells after compound treatment. This assay includes the data from the wild type cell line.
Tox21 Assay Protocol Summary: 300 DT40 wild type cells in 5 uL/well were dispensed into white, solid-bottom 1536-well plates using a Multidrop Combi (ThermoFisher Scientific, Waltham, MA) dispenser. After the assay plates were incubated at 37 C/5% CO2 for approximately 0.5 hour, 23 nL of compounds dissolved in DMSO, positive controls or DMSO only was transferred into the assay plate by a pintool work station (Kalypsys, San Diego, CA). The assay plates were incubated at 37 C/5% CO2 for 40 hours. After 5 uL per well of CellTiter-Glo reagent was added into each well of the assay plates, the plates were incubated for 30 min at room temperature and the luminescence intensity of the plates was measured using a ViewLux (PerkinElmer, Shelton, CT) plate reader.
% is scaled to controls: 0 for no effect and ±100 for the full control effect; potency is read from the fitted curve at half-maximal effect.

Compound	activity change, negative = cytotoxicity	Potency
c1ccc2c(c1)CCc1ccccc1N2	-0.449% [at 95 µM]	–
c1ccc2sc(SN(C3CCCCC3)C3CCCCC3)nc2c1	-13.9% [at 95 µM]	–
CC(C)=CC(=O)C=C(C)C	14.8%	–
OC(CCN1CCCC1)(c1ccccc1)C1CCCCC1 (stereo not given)	–	11.4 µM (active)
Oc1cccc(O)c1O	–	26.6 µM (active)
O=[N+]([O-])c1ccc(Nc2ccc(Nc3ccccc3)c(S(=O)(=O)O)c2)c([N+](=O)[O-])c1	1.92%	–
CCCCCCCCC(CCCCCC)C(=O)O (stereo not given)	-1.14%	–
CN1C(=O)OC(C)(C)C1=O	–	inactive
Brc1cc(Br)c(Oc2cc(Br)c(Br)cc2Br)cc1Br	-11.8%	–
CC(C)(C)C(=O)C(=O)O	25.2%	–
C=CC(C)(CCC=C(C)C)OC(=O)CC(C)C (stereo not given)	-17.2%	–
CC1(CN2CCC(n3c(=O)[nH]c4ccccc43)CC2)OCc2ccccc2-n2cccc21 (stereo not given)	–	21.1 µM (active)
CCC(=O)OC	9.3% [at 95 µM]	–
CO[C@]1(NC(=O)CSC(F)F)C(=O)N2C(C(=O)O)=C(CSc3nnnn3CCO)CO[C@H]21	3.55%	–
O=C(Nc1cccc2c(=O)cc(-c3nn[nH]n3)oc12)c1ccc(OCCCCc2ccccc2)cc1	9.35%	–
O=c1[nH]c2ccc(Cl)cc2o1	15.2%	–
CCCCCCCCOc1ccc(C(=O)O)cc1	-0.807%	–
O=C(O)c1cccc(-c2noc(-c3ccccc3F)n2)c1	-1.64%	–
c1cc(N(CC2CO2)CC2CO2)ccc1Cc1ccc(N(CC2CO2)CC2CO2)cc1 (stereo not given)	–	3.44 µM (active)
O=C1NC(=O)c2cc([N+](=O)[O-])ccc21	1.69% [at 95 µM]	–

Compound	activity change, negative = cytotoxicity	Potency
O=C1NCCN1CCO	9.13% [at 95 µM]	–
CC(C)(c1ccccc1)c1ccccc1	-0.44%	–
CCn1cc(C(=O)O)c(=O)c2cc(F)c(N3CCNCC3)cc21	–	inactive
NNC(=O)CP(=O)(c1ccccc1)c1ccccc1	-1.25%	–
CC(=O)OCC(=O)NCCCOc1cccc(CN2CCCCC2)c1	6.11%	–
COc1ccccc1N1CCN(CC(O)COc2cccc3ccccc23)CC1 (stereo not given)	–	23.7 µM (active)
O=C(Cn1ccnc1[N+](=O)[O-])NCCO	4.05%	–
C=C(C)C(=O)OCCCCCCCCCCCCC	-2.32%	–
O=[N+]([O-])c1ccc(O/N=C/c2cc(Br)c(O)c(Br)c2)c([N+](=O)[O-])c1	-9.16%	–
C[C@@H]1CC(=O)NN=C1c1ccc(NN=C(C#N)C#N)cc1	–	18.8 µM (active)
CC1(C)S[C@@H]2[C@H](NC(=O)C(c3ccccc3)S(=O)(=O)O)C(=O)N2[C@H]1C(=O)O (stereo not given in full)	6.34%	–
OC[C@H]1O[C@@H](n2cnc3c(=S)nc[nH]c32)[C@H](O)[C@@H]1O	–	13.3 µM (active)
CCC(OCCCOC)OC(C)=O (stereo not given)	3.42% [at 95 µM]	–
CC1=C(Br)C(=O)C(Br)=C/C1=C(/c1ccccc1S(=O)(=O)O)c1cc(Br)c(O)c(Br)c1C	–	20.8 µM (active)
Cc1ccc(CO)cc1	5.22% [at 95 µM]	–
OCCOCC#CCOCCO	-6.55%	–
COc1ccccc1N1CCN(CCCCNC(=O)c2ccc(-c3ccc(C(C)=O)cc3)cc2)CC1	-14.8%	–
CCC(C)(C)OC	-2.59%	–
CCCCCCCCCCC(=O)O	18.3% [at 95 µM]	–
O=c1cc(-c2ccccc2)oc2cc(O)cc(O)c12	–	54.5 µM (active)
